Measurements as given in PubChem BioAssay (NCI).
About 83,000 compounds went through this panel and 20% of them were active in at least one assay; those are over-represented in the sample as a whole.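 A percent growth of 40 corresponds to 60% growth inhibition; 0 means no net growth; -100 means all cells died. Active threshold: below 10.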 Values without a mark were called inactive. Active and inactive are the calls of the source.

Columns and labels:
Experiment in all cases: NCI-60 one-dose screen, 48 h (100 = growth as untreated, 0 = no growth, -100 = all killed)
Details in all cases: 10 µM unless noted
[1] = system: NCI-H23 lung
[2] = system: NCI-H226 lung
[3] = system: NCI-H322M lung
[4] = system: HOP-62 NSCLC
[5] = system: NCI-H460 lung
[6] = system: HOP-92 NSCLC
[7] = system: NCI-H522 lung
[8] = system: A549/ATCC NSCLC
[9] = system: 786-0 renal
[10] = system: COLO 205 colon
[11] = system: DU-145 prostate
[12] = system: K-562 leukemia
[13] = system: MALME-3M melanoma
[14] = system: MDA-MB-231 breast
[15] = system: RXF 393 renal
[16] = system: SF-268 CNS
[17] = system: SF-295 CNS
[18] = system: SF-539 CNS
[19] = system: UACC-257 melanoma
[20] = system: M14 melanoma

Row | SMILES | growth [1] | growth [2] | growth [3] | growth [4] | growth [5] | growth [6] | growth [7] | growth [8] | growth [9] | growth [10] | growth [11] | growth [12] | growth [13] | growth [14] | growth [15] | growth [16] | growth [17] | growth [18] | growth [19] | growth [20]
1 | CCCC(O)Cn1ncc(C(=O)OCC)c1NC(=O)NCc1ccccc1F (stereo not given) | 81.1% | 96.8% | 95.6% | 105% | 97.8% | 92.1% | 57% | 82.4% | 95.6% | 116% | 99.7% | 66.7% | 98.9% | 91.3% | 101% | 96.3% | 89.9% | 107% | 72.4% | 93.1%
2 | COC1C[C@H](O[C@@H]2C[C@H](O[C@@H]3C[C@H](O[C@@H]4C(=O)c5c(cc6cc(O[C@H]7C[C@@H](O[C@H]8C[C@@H](O)[C@H](O)C(C)O8)[C@H](O)C(C)O7)c(C)c(O)c6c5O)C[C@H]4C(OC)C(=O)[C@@H](O)[C@@H](C)O)OC(C)[C@H]3O)OC(C)[C@@H]2O)OC(C)[C@@H]1O (stereo not given in full) | -1.75% (active) | 3.22% (active) | 6.22% (active) | -7.62% (active) | 6.26% (active) | -12.1% (active) | -33.1% (active) | 1.74% (active) | -5.74% (active) | -78.3% (active) | 14% | 4.88% (active) | -59.4% (active) | -7.44% (active) | -50.9% (active) | 18.3% | 7.37% (active) | -8.29% (active) | -37.3% (active) | -22.7% (active)
3 | CCCCCC(=O)OCC(=O)O[C@@H]1C[C@]2(C(C)C)O[C@@]1(C)[C@@H]1CC[C@@H](C)[C@H]1[C@@H]2OC(=O)/C=C/c1ccccc1 | 91.3% | 86% | 84.6% | 91.7% | 93.3% | 95.3% | 55.9% | 78.7% | 54.4% | 73.9% | 73.4% | 42.3% | 49.8% | 83.6% | -2.83% (active) | 54.4% | 90.2% | 92.3% | 87.2% | 69.1%
4 | COc1ccc(/C=N/NC(=O)CCN2c3ccccc3Sc3ccccc32)cc1 | 75.6% | 86.5% | 83.4% | 75.3% | 85.4% | 62.7% | 62.1% | 77.6% | 91.5% | 88.5% | 102% | 24% | 71.7% | 76.6% | 66.6% | 96.7% | 68.8% | 85.2% | 99.8% | 65.4%
5 | Cc1cnc(C(=O)NNc2nc3sc4c(c3c(=O)n2C)C(C)CCC4)cn1 (stereo not given) | 5.46% (active) | -1.53% (active) | 9.91% (active) | -39.1% (active) | 4.18% (active) | -9.03% (active) | -9.87% (active) | -5.22% (active) | 0.305% (active) | 0.0868% (active) | 7.49% (active) | 6.51% (active) | -22.3% (active) | -3.01% (active) | -12.6% (active) | 5.92% (active) | 8.03% (active) | -21.1% (active) | -11.3% (active) | -15.7% (active)
6 | NC(=O)CCC(C(=O)O)N1C(=O)c2ccc(O)cc2C1=O (stereo not given) | 118% | 107% | 112% | 113% | 109% | 93.2% | 102% | 122% | 111% | 119% | 118% | 72.2% | 157% | 113% | 115% | 111% | 91.7% | 106% | 107% | 108%
7 | CO[C@]12C=C/C(=C(/C(=O)OCc3cccnc3)C(=O)CCCCCCCC[C@@]3(OC)C=C/C(=C(/C(=O)OCc4cccnc4)C(=O)CCCCCCCC1)O3)O2 | -53.1% (active) | -45.6% (active) | 18.3% | 30.9% | 3.19% (active) | 2.61% (active) | -4.14% (active) | 10.7% | -38.4% (active) | -0.264% (active) | 20% | 1.46% (active) | -31.2% (active) | 13.9% | -87.2% (active) | 9% (active) | -0.607% (active) | 3% (active) | 33.6% | 3.57% (active)
